Results reported in PubChem BioAssay AID2391 (Southern Research Specialized Biocontainment Screening …, 2010).
The campaign covered roughly 310,000 compounds. About 410 (0.13%) were called active. Another 2% or so got no clear call; they are omitted. How the calls were made is not given here. The list is a sample of the results. Measured potencies and affinities stand elsewhere.

Test: RSV antiviral activity via CPE protection, HEp-2 cells, primary 10 µM value included (AID 2391)
Conditions: RSV-induced CPE inhibition, at 10 µM, stronger effect = higher value

CPE inhibition, inactive:
Cc1cc(NC(=O)CCC(=O)N(CC(=O)NCC2CCCO2)c2cccc(F)c2)no1 (stereo unspecified) 0.87%
CC(=O)NC1(C(F)(F)F)C(=O)Nc2c1c(=O)[nH]c(=O)n2-c1ccccc1 (stereo unspecified) -0.08%
CCCCCCC(=O)N1CCC(c2nc3c(nnn3Cc3ccccc3Cl)c(=O)[nH]2)CC1 -3.63%
Cc1ccc(Nc2ccc(S(=O)(=O)N3CCOCC3)cc2[N+](=O)[O-])cc1C 7.23%
CC1=Nc2cc(C(=O)N3CCCC3)ccc2Sc2ccc(C)cc21 3.72%
CC1=Nc2cc(C(=O)N3CCCCC3)ccc2Sc2ccc(C)cc21 4.9%
COc1ccc(N2CCN(c3nc(C)c(C)c(=O)[nH]3)CC2)cc1 1.02%
COCCOc1cc(NC(=O)CS(=O)CC(=O)N(C)C)c(Cl)cc1Cl (stereo unspecified) 1.9%
O=C(Nc1ccc(Nc2ccccc2)cc1)C1CC1 0.83%
O=C(Nc1ccccc1)c1ccc(NC(=O)C2CC2)cc1 2.88%
CNC(=O)CO/N=C/c1ccc(N(C)C)cc1 2.24%
COc1ccc2cc(CN(Cc3cccnc3)S(=O)(=O)c3ccccc3)c(=O)[nH]c2c1 5.1%
CCCNC(=O)c1cc(S(=O)(=O)N2CCCCC2)ccc1N1CCOCC1 -0.63%
CCC(=O)Nc1nonc1-c1nc2ccccc2n1CC(C)C 4.88%
CCn1c(-c2nonc2NC(=O)c2ccccc2)nc2ccccc21 -1.62%
CC(C)NC(=O)CSc1ccccc1C(=O)NNC(=O)Cn1ccc(C(F)(F)F)n1 -1.83%
CCOc1ccc(C(C)=O)cc1CN1C(=O)NC2(CCCCCC2)C1=O -0.88%
CCOC(=O)c1nn(-c2ccccc2)c(=O)cc1OCC(=O)Nc1cc(C)ccc1OC 0.86%
O=C(NCc1cccs1)C1CCN(C(=O)NCc2ccccc2)CC1 0.51%
CCN1C(=O)/C(=C2/C(=O)N3c4c(cc(OC(C)=O)cc42)C(C)=CC3(C)C)SC1=S 7.27%
COc1cc2c3c(c1)/C(=C1/SC(=S)NC1=O)C(=O)N3C(C)(C)C=C2C 17.4%
Cc1ccc(OCCNC(=O)CCc2ccccc2)cc1C -0.93%
CCc1nccn1S(=O)(=O)c1ccc2ccccc2c1 1.31%
O=C(N/N=C/c1cccnc1)c1cc(C2CC2)nc2ccccc12 1.57%
C/C(N)=C(/C#N)C(=O)CSc1cc(C)c2ccccc2n1 12.3%
Cc1cc(C)c2nc(SCC#N)cc(C)c2c1 11.1%
